# Test results reported in PubChem BioAssay AID504690 (Sanford-Burnham Center for Chemical Genomics, 2011).
# The campaign covered roughly 350,000 compounds. About 2,700 (0.77%) were called active.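 How the source made its calls: active means inhibition reaching at least a set limit at 20 µM in the primary screen (cut at about 59% in these data); inactive means the rest.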 This excerpt belongs to a sample that is enriched for actives.
# System: glucose-6-phosphate dehydrogenase-6-phosphogluconolactonase (Plasmodium falciparum 3D7)
# Assay: inhibition of malaria parasite G6PD (PfGluPho) – biochemical, fluorescence intensity, uHTS, primary screen (AID 504690);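 further: 0% = DMSO wells with substrate and 100% = DMSO wells lacking glucose-6-phosphate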
# Settings: PfGluPho enzyme, NADPH resazurin-diaphorase fluorescence; at 20 µM; stronger effect = higher value
row,SMILES,inhibition
1,O=C(COc1ccccc1)Nc1ccc(C(=O)N2CCCC2)cc1,-12.5% (inactive)
2,CC(Oc1cccc(Cl)c1)C(=O)Nc1ccc(S(=O)(=O)Nc2ncccn2)cc1 (configuration not stated),-6.55% (inactive)
3,Fc1cccc(CSc2nnc3ccc(-c4ccncc4)nn23)c1,1.54% (inactive)
4,O=C(Cn1nc(C(=O)O)c2ccccc2c1=O)Nc1ccc(F)cc1,-5.5% (inactive)
5,Cc1ccnc(SC2CC(=O)N(c3ccccc3)C2=O)n1 (configuration not stated),-11.7% (inactive)
6,O=C(/C=C/c1ccco1)Nc1ccc(Oc2ccccc2)cc1,62.8% (active)
7,Cc1oc(C)c(C(=O)NCCCC(=O)O)c1C(=O)NCCCC(=O)O,2.34% (inactive)
8,COc1cccc(C(=O)Nc2nnc(S(=O)(=O)N(C)c3ccccc3)s2)c1,96.6% (active)
9,CC(=O)Nc1ccc(NC(=O)CCN2C(=O)C3CC=CCC3C2=O)cc1 (configuration not stated),-13% (inactive)
10,NC1=CC(=O)C(=O)c2cccnc21,51.8% (inactive)
11,CCCOC1CCCN(C(=O)c2cc(COc3cncc(Cl)c3)on2)C1 (configuration not stated),3.11% (inactive)
12,O=S(=O)(NCC1CCCO1)c1ccc2ccccc2c1 (configuration not stated),-2.51% (inactive)
13,CNN/C(N=Cc1ccc([N+](=O)[O-])s1)=N\S(=O)(=O)c1cc(C)c(Cl)cc1SCc1ccccc1,5.23% (inactive)
14,COc1ccc(C(=O)NCc2nnc(SCCOc3ccccc3)n2C)cc1,-13% (inactive)
15,CCOC(=O)C1=C(C)c2ccccc2OC1C(=O)OCC (configuration not stated),4.58% (inactive)
16,S=C(NN=Cc1ccccn1)Nc1ccccn1,64% (active)
17,Cc1nn(-c2ccccc2)c(Cl)c1/C=C/C(=O)c1ccc(O)cc1,-22.8% (inactive)
18,CCc1c(C)[nH]c(=S)c(C#N)c1C,60.6% (active)
19,O=C1NC(=Nc2ccc(Cl)cc2)SC1Cc1cccc(Cl)c1Cl (configuration not stated),-30.1% (inactive)
20,COC(=O)C(C(=O)Nc1cccc(Cl)c1C)C1CCCC1 (configuration not stated),5.12% (inactive)
21,NC(=O)c1c(NC(=O)CSc2nnc(-c3ccco3)n2N)sc2c1CCCC2,7.61% (inactive)
22,C=CCOc1ccccc1/C=N/NC(=O)Cc1ccccc1,4.68% (inactive)
23,COc1ccc(-n2c(C)cc(C(=O)COC(=O)c3cc(OC)c(OC)cc3NC(=O)c3cccs3)c2C)cc1,-6.02% (inactive)

row,SMILES,inhibition
1,Cc1ccc(SC(C)C(=O)NCc2ccc(F)cc2)cc1 (configuration not stated),0.13% (inactive)
2,COC(=O)c1c(C)[nH]c(C)c1-c1ccc([N+](=O)[O-])cc1,-17.8% (inactive)
3,Clc1ccc2c(c1)C1=C(C(c3ccncc3)O2)C(c2ccc(Br)cc2)n2ncnc2N1 (configuration not stated),78.5% (active)
4,Oc1ccc(N=Cc2c(O)ccc3ccccc23)cc1,62.9% (active)
5,CCCN(CCC)C(=O)C1c2ccccc2Oc2ccccc21,-24.1% (inactive)
6,CC(=O)c1ccc(NC(=O)C2CCCN2S(=O)(=O)c2cccs2)cc1 (configuration not stated),14.3% (inactive)
7,CCN(CC)c1ccc(C(=O)c2cnc(/N=C/N(C)C)s2)cc1,11.6% (inactive)
8,O=C(CCC(=O)OCC(F)(F)C(F)F)NCc1ccccc1,1.98% (inactive)
9,CCOC(=O)c1ccccc1CN1C(=O)c2ccccc2S1(=O)=O,-6.44% (inactive)
10,COc1ccc(OC)c(NC(=O)c2cccc(S(=O)(=O)N3CCN(C(C)=O)CC3)c2)c1,-11.9% (inactive)
11,O=C(c1ccc(NS(=O)(=O)c2ccc3[nH]c(=O)[nH]c3c2)cc1)N1CCCCC1,-7.11% (inactive)
12,COCCNC(=O)Nc1ccc2nc(-c3ccco3)c(-c3ccco3)nc2c1,66.8% (active)
13,Cc1ccc(CSc2ccc(S(=O)(=O)N3CCCCC3)cn2)cc1,10.9% (inactive)
14,CC1(C)CC(=O)c2cc(OCC(=O)NCC3CCCO3)ccc2O1 (configuration not stated),7.52% (inactive)
15,O=c1[nH]c(/C=C\c2cccc(C(F)(F)F)c2)nc(O)c1[N+](=O)[O-],1.8% (inactive)
16,O=C(NCCc1ccccc1)C(=O)NCC1OCCN1S(=O)(=O)c1cccs1 (configuration not stated),-3.06% (inactive)
17,COc1cccc(-n2c(=S)sc3c(=O)n(-c4ccccc4C)c(SCC(=O)O)nc32)c1,-2.42% (inactive)
18,Cc1ccc2nc(-c3cccc(Br)c3)cc(C(=O)Nn3cnnc3)c2c1,59.4% (active)
19,COc1ccc(C(=O)Nc2ccccc2C(=O)N/N=C/c2ccc(O)c(OC)c2)cc1,63.8% (active)
20,O=C(OCC(=O)N1CCCCC1)c1ccc(OC(F)(F)F)cc1,-6.53% (inactive)
21,O=C(Nc1nnc(S(=O)(=O)N2CCCCCC2)s1)c1cccc(Br)c1,88.1% (active)
22,CC1(c2ccc3ccccc3c2)NC(=O)NC1=O (configuration not stated),18.9% (inactive)
23,Cn1c(-c2ccco2)nc2cc3ccccc3cc21,60.5% (active)

row,SMILES,inhibition
1,COCCOC(=O)c1sc(=S)n(CCOC)c1N,25.1% (inactive)
2,Cc1cccc(-n2c(N)c(C(=O)N3CCN(C)CC3)sc2=S)c1,79.6% (active)
3,Cc1cccn2c(CNCC(C)Oc3cccnc3)c(C(=O)N3CCOCC3)nc12 (configuration not stated),9.53% (inactive)
4,Cc1c(-c2ccccc2)n[nH]c1C(=O)N=Nc1c(O)[nH]c2ccccc12,88.8% (active)
5,Cc1ccc(NC(=O)C2CCC(C(C)(C)C)CC2)cc1S(=O)(=O)N1CCOCC1 (configuration not stated),30.1% (inactive)
6,O=C1CSC(=S)N1c1ccc(O)cc1,-5.81% (inactive)
7,COc1ccc(CC(=O)NCC(=O)N/N=C/c2cc(Br)ccc2OC)cc1,99.2% (active)
8,CN1CCN(c2ccc(NC(=O)c3cc(Cl)c4c(c3)OCCO4)cc2)CC1,-0.01% (inactive)
9,COc1ccc(Cl)cc1NC(=O)CN(C)C(=O)CNC(=O)C12CC3CC(CC(C3)C1)C2,-2.93% (inactive)
10,CCOc1ccccc1Nc1ccc(C(=O)O)cc1[N+](=O)[O-],-28.7% (inactive)
11,CC1(c2ccccc2)NC(=O)N(CC(=O)N2CC(=O)Nc3ccccc32)C1=O (configuration not stated),4.26% (inactive)
12,CCOC(=O)C(=Cc1ccccc1OC)C(=O)OCC,-10.6% (inactive)
13,CCN1CCN(c2ccc([N+](=O)[O-])cc2C(=O)c2ccc(Cl)cc2)CC1,11.2% (inactive)
14,COCCNC(=O)CSc1nc(N)c(NC(=O)c2ccco2)c(=O)[nH]1,3.96% (inactive)
15,COC(=O)c1ccc(OCC(=O)NC(C)(C)C)cc1,3.26% (inactive)
16,CCc1ccc(-n2c(=S)sc3c(=O)n(-c4ccccc4OC)c(=S)[nH]c32)cc1,55.6% (inactive)
17,Cc1ccc(C(O)P(=O)(OC(C)C)c2ccc(N(C)C)cc2)cc1 (configuration not stated),-15% (inactive)
18,COc1ccc([N+](=O)[O-])cc1N(CC(O)Cn1nnc2ccccc21)S(=O)(=O)c1ccc(C)cc1 (configuration not stated),-4.47% (inactive)
19,CCn1nc(C(=O)NNS(=O)(=O)c2cc(/C=C/C(=O)O)cc(OC)c2OC)c2ccccc2c1=O,11.8% (inactive)
20,CCC(C)C(=O)Nc1cc([N+](=O)[O-])ccc1Cl (configuration not stated),-12.1% (inactive)
21,CC(C)(C)c1cc(=O)n2c(nc3ccccc32)[nH]1,12.8% (inactive)
22,CC(C)C(c1nnnn1C1CCCC1)N1CCN(c2ccccc2F)CC1 (configuration not stated),1.8% (inactive)
23,COCC(=O)N(C)C[C@H]1Oc2cc(Br)ccc2S(=O)(=O)N([C@H](C)CO)C[C@H]1C,-15.7% (inactive)

row,SMILES,inhibition
1,CC(=O)N(C1=C(Cl)C(=O)c2ccccc2C1=O)c1ccc(C(=O)O)cc1,120% (active)
2,O=C(Nc1ccc(N2CCOCC2)c(Cl)c1)c1ccc(S(=O)(=O)N2CCOCC2)cc1,0.32% (inactive)
3,COc1ccc(CCN=C2SCC(=O)N2Cc2ccccc2)cc1OC,-8.19% (inactive)
4,Oc1c(CN2CCOCC2)ccc(CN2CCOCC2)c1O,91.2% (active)
5,O=C(Nc1cccc(S(=O)(=O)N2CCCCC2)c1)c1cncc(Br)c1,9.89% (inactive)
6,O=C(C1CCN(S(=O)(=O)c2ccc(Br)s2)CC1)N1CCN(C2CCCCC2)CC1,3.65% (inactive)
7,OCC[C@H]1C[C@H](O)[C@@H](O)[C@]2(Cc3ccccc3CO2)O1,0.59% (inactive)
8,Cc1cc(C)n2nc(CNS(=O)(=O)c3c(F)c(F)c(F)c(F)c3F)nc2n1,-12.8% (inactive)
9,Cc1ccc(-c2cc(N)on2)cc1,8.69% (inactive)
10,Cc1ccc(S(=O)(=O)N2CCCCC2)cc1C(=O)N1CCN(CCO)CC1,-1.65% (inactive)
11,CCOC(=O)C(NC(=O)CC(C)C)(Nc1sc2c(c1C(N)=O)CCCC2)C(F)(F)F (configuration not stated),-8.45% (inactive)
12,CCC1=NN(C(=O)Cc2ccc([N+](=O)[O-])cc2)C(O)(c2ccc(Br)cc2)C1 (configuration not stated),-3.74% (inactive)
13,C#CCOCCOCCOCCNc1nc(N2CCN(C(=O)CCCCCCCCCCNC(=O)Cn3cc(CCCCCN)nn3)CC2)nc(N2CCN(C(=O)CCCCCCCCCCNC(=O)[C@H](CO)n3cc(CCCSC)nn3)CC2)n1,60% (active)
14,O=C(CCS(=O)(=O)c1cccc2nonc12)NCCc1ccccc1Cl,0.62% (inactive)
15,Cc1cc(Nc2ccc(Br)cc2)nc2ccccc12,86.8% (active)
16,CC(Oc1ccc(F)cc1)C(=O)N1CCN(c2ncccn2)CC1 (configuration not stated),8.63% (inactive)
17,Cc1ccc(/C=C/C(=O)Nc2cc(S(=O)(=O)N3CCCCCC3)ccc2OCC(F)(F)F)o1,35.9% (inactive)
18,COc1ccc(Cc2nnnn2CC(=O)O)cc1,-4.83% (inactive)
19,Oc1c(C=Nc2cccc3nsnc23)ccc2ccccc12,64.6% (active)
20,COc1ccccc1-n1c(SCC(=O)Nc2ccc(Cl)cc2)nc(O)c(Cc2ccccc2)c1=O,-30.4% (inactive)
21,CCOC(=O)CSc1nnc(NC(=O)c2cccc(S(=O)(=O)N3CCCCC3)c2)s1,-28.5% (inactive)
22,Cc1ccc(OCC(=O)Nc2ccccc2Sc2ccc(Cl)cc2)c([N+](=O)[O-])n1,99.2% (active)
23,O=C(COC(=O)CN1C(=O)C2CCCCC2C1=O)Nc1ccc(F)c(F)c1F (configuration not stated),14.5% (inactive)
